Assay results reported in PubChem BioAssay (EPA / NIEHS).
Activity calls are given as the source filed them. The calls were made as follows: active = hit-call score of the fitted dose curve at least 0.9, where 1 is the maximum; inactive = score below 0.9.

Assays:
[1] = ATG_CRE_CIS: Attagene CIS-FACTORIAL HepG2 Assay for human cAMP Responsive Element (CRE) binding protein 3 (AID 2282926); conditions: HepG2 CRE cis-reporter, Attagene multiplexed mRNA; actives raise or lower the signal
Summary of the method: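 Human liver HepG2, transient MRTU transfection, 24 h compound exposure. Total RNA → oligo(dT) RT → PCR → 6-FAM primer extension → HpaI cut → CE. Activity called both directions vs DMSO.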

[2] = target: CCAAT/enhancer-binding protein beta (Homo sapiens) (UniProt P17676); test: ATG_C_EBP_CIS: Attagene CIS-FACTORIAL HepG2 Assay for human CCAAT/Enhancer Binding Protein (C/EBP) beta (AID 2282927); conditions: HepG2 Attagene cis-factorial transcription factor reporter; actives raise or lower the signal
Summary of the method: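 HepG2 transiently transfected with multiplexed reporter units under cis-regulatory promoters reporting endogenous C/EBPb activity. After 24 h exposure, reporter mRNA assayed by RT-PCR, fluorescent labelling, HpaI digestion and capillary electrophoresis; bidirectional fitting versus DMSO.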

[3] = ATG_CMV_CIS: Attagene CIS-FACTORIAL HepG2 Assay for human CMV (Internal Marker) (AID 2282928); conditions: HepG2 CMV promoter reporter, transcription factor profiling; actives raise or lower the signal;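 also: endpoint acts as a background internal control marker rather than a target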
Summary of the method: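 CMV internal-marker background readout in transiently transfected HepG2 cells bearing cis-regulated reporter units. Reporter mRNA is measured 24 h after dosing by RT-PCR and capillary electrophoresis, with bidirectional fitting against DMSO.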

[4] = ATG_DR4_LXR_CIS: Attagene CIS-FACTORIAL HepG2 Assay for human Liver X Receptor (LXR), DR4 submotif (AID 2282929); conditions: HepG2 Attagene DR4 cis-reporter, mRNA transcription; actives raise or lower the signal
Summary of the method: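 The endpoint is DR4-element-driven reporter transcripts after 24 h chemical exposure of transfected HepG2 cells. These were measured via RT-PCR and capillary electrophoresis, and gain or loss of signal was fitted relative to DMSO controls.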

[5] = target: Aryl hydrocarbon receptor (Homo sapiens) (UniProt P35869); test: ATG_Ahr_CIS: Attagene CIS-FACTORIAL HepG2 Assay for human Aryl Hydrocarbon Receptor (Ahr) (AID 2282930); conditions: HepG2 AhR cis-factorial reporter transcription; actives raise or lower the signal
Summary of the method: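 HepG2 cells transiently transfected with cis-element-driven multiplexed reporter units; endogenous AhR activity read as reporter mRNA 24 h after dosing, via RT-PCR, 6-FAM labelling, HpaI digestion and capillary electrophoresis. Bidirectional fit relative to DMSO.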

[6] = ATG_AP_1_CIS: Attagene CIS-FACTORIAL HepG2 Assay for human Activator Protein 1 (AP-1) (AID 2282931); conditions: HepG2 Attagene cis-factorial AP-1 reporter mRNA; actives raise or lower the signal
Summary of the method: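 Readout is reporter transcript level from endogenous transcription factor activity, quantified by RT-PCR with fluorescent primer extension and capillary electrophoresis. Transiently transfected HepG2 cells, 24 h exposure. Curves fitted both directions versus DMSO.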

[7] = ATG_AP_2_CIS: Attagene CIS-FACTORIAL HepG2 Assay for human Activator Protein 2 (AP-2) (AID 2282932); conditions: HepG2 AP-2 cis-reporter, Attagene transcription factor profiling; actives raise or lower the signal
Summary of the method: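 Multiplexed mRNA reporter assay in HepG2: cis-regulated units report endogenous factor activity after 24 h treatment. Fluorescence from capillary electrophoresis of RT-PCR products gives the signal, with DMSO as baseline.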

[8] = ATG_BRE_CIS: Attagene CIS-FACTORIAL HepG2 Assay for human Bone Morphogenetic Protein (BMP) Response Element (BRE) (AID 2282933); conditions: HepG2 BMP response element reporter, Attagene transcription factor profiling; actives raise or lower the signal
Summary of the method: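 A HepG2 multiplex reporter system measured inducible reporter mRNA 24 h post-dosing. Detection: RT-PCR, 6-FAM primer extension, HpaI digestion, capillary electrophoresis. Activity fitted bidirectionally relative to DMSO.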

[9] = target: Transcription factor E2F1 (Homo sapiens) (UniProt Q01094); test: ATG_E2F_CIS: Attagene CIS-FACTORIAL HepG2 Assay for human E2F Transcription Factor 1 (AID 2282935); conditions: HepG2 Attagene cis-reporter, E2F reporter RNA transcripts; actives raise or lower the signal
Summary of the method: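 Measures reporter transcript levels via RT-PCR with capillary electrophoresis detection in HepG2 cells harboring cis-regulated reporter units; 24 h post-dose; bidirectional curve fitting with DMSO as baseline.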

[10] = ATG_E_Box_CIS: Attagene CIS-FACTORIAL HepG2 Assay for human Enhancer Box (E-box) (AID 2282936); conditions: HepG2 E-box cis-reporter transcription, actives raise or lower the signal
Summary of the method: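 First, HepG2 cells receive multiple cis-regulated reporter constructs by transient transfection. Next, chemicals are applied for 24 h. Finally, reporter mRNA is quantified via RT-PCR and capillary electrophoresis, with DMSO as baseline.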

[11] = ATG_M_61_CIS: Attagene CIS-FACTORIAL HepG2 Assay for M61 Transcription Factor (Internal Marker) (AID 2282937); conditions: HepG2 Attagene CIS-FACTORIAL M61 internal marker reporter; actives raise or lower the signal
Summary of the method: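 Readout is reporter mRNA by RT-PCR, fluorescent primer extension and capillary electrophoresis, with gain or loss fitted relative to DMSO. Transfected HepG2 cells carrying endogenous-TF-driven cis reporters were exposed to chemicals for 24 hours.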

[12] = ATG_M_19_CIS: Attagene CIS-FACTORIAL HepG2 Assay for M19 Transcription Factor (Internal Marker) (AID 2282939); conditions: HepG2 Attagene CIS-FACTORIAL M19 internal marker reporter; actives raise or lower the signal
Summary of the method: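 Chemical-treated HepG2 (24 h) with MRTU constructs; reporter transcripts detected by fluorescent RT-PCR fragment analysis on capillary electrophoresis. Internal background marker, DMSO as baseline.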

[13] = ATG_ERE_CIS: Attagene CIS-FACTORIAL HepG2 Assay for Estrogen Response Element (ERE) (AID 2282940); conditions: HepG2 ERE cis-reporter, Attagene RNA transcript; actives raise or lower the signal
Summary of the method: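 Human liver cells (HepG2) bearing transiently transfected, promoter-regulated reporter units were exposed 24 h. Reporter mRNA induction was detected by capillary electrophoresis of labelled RT-PCR products and fitted bidirectionally to DMSO.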

[14] = ATG_Ets_CIS: Attagene CIS-FACTORIAL HepG2 Assay for human Erythroblast Transformation Specific (ETS) (AID 2282941); conditions: HepG2 ETS cis-reporter transcription, actives raise or lower the signal
Summary of the method: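 HepG2 cells transfected with multiple cis-regulated reporter units measuring endogenous ETS-driven transcription, 24 h after dosing. Reporter mRNA quantified by RT-PCR with capillary electrophoresis; bidirectional fit relative to DMSO.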

[15] = target: Hepatocyte nuclear factor 3-beta (Homo sapiens) (UniProt Q9Y261); test: ATG_FoxA2_CIS: Attagene CIS-FACTORIAL HepG2 Assay for human Forkhead box A2 (FOXA2) (AID 2282942); conditions: HepG2 cis-reporter transcription factor activity, 24 h; actives raise or lower the signal
Summary of the method: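 Endogenous transcription factor activity is captured via cis-element-driven reporter transcripts in transfected HepG2. Total RNA taken at 24 h post-dosing; labelled RT-PCR products resolved by capillary electrophoresis. Gain or loss fitted versus DMSO.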

[16] = ATG_FoxO_CIS: Attagene CIS-FACTORIAL HepG2 Assay for human Forkhead box O (FoxO) (AID 2282943); conditions: HepG2 Attagene cis-reporter, FoxO element, mRNA; actives raise or lower the signal
Summary of the method: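 HepG2 cells transiently transfected with cis-element-driven reporter units report endogenous FoxO activity. After 24 h chemical exposure, reporter mRNA quantified by RT-PCR, fluorescent labeling, HpaI digestion and capillary electrophoresis; bidirectional fit versus DMSO.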

[17] = ATG_GATA_CIS: Attagene CIS-FACTORIAL HepG2 Assay for human GATA Binding Protein (AID 2282944); conditions: HepG2 GATA cis-element reporter, Attagene multiplex mRNA; actives raise or lower the signal
Summary of the method: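 Transfected cis-reporter HepG2 cells were treated with chemicals for 24 hours. Total RNA was then converted to cDNA, amplified with reporter-specific primers and analysed by fluorescent capillary electrophoresis, using DMSO-treated wells as baseline.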

[18] = ATG_GLI_CIS: Attagene CIS-FACTORIAL HepG2 Assay for human Zinc Finger Protein GLI1 (AID 2282945); conditions: HepG2, Attagene cis-factorial reporter mRNA, GLI element; actives raise or lower the signal
Summary of the method: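 Transiently transfected HepG2 cells report endogenous transcription factor activity via cis-element-driven reporter units. After 24 h compound exposure, reporter mRNA was measured by RT-PCR with capillary electrophoresis; bidirectional fitting against DMSO baseline.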

[19] = ATG_EGR_CIS: Attagene CIS-FACTORIAL HepG2 Assay for human Early Growth Response 1 (EGR1) (AID 2282938); conditions: HepG2 Attagene CIS-FACTORIAL EGR reporter mRNA; actives raise or lower the signal
Summary of the method: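 After 24 h compound exposure, RNA from reporter-transfected HepG2 cells was reverse-transcribed, PCR-amplified, fluorescently labelled and resolved by capillary electrophoresis. EGR1 reporter transcript changes, up or down, were fitted against DMSO, reflecting endogenous transcription-factor activity.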

Measured: AC50

Hepatocyte nuclear factor 3-beta (Homo sapiens), sequence (Q9Y261 whole entry, looked up): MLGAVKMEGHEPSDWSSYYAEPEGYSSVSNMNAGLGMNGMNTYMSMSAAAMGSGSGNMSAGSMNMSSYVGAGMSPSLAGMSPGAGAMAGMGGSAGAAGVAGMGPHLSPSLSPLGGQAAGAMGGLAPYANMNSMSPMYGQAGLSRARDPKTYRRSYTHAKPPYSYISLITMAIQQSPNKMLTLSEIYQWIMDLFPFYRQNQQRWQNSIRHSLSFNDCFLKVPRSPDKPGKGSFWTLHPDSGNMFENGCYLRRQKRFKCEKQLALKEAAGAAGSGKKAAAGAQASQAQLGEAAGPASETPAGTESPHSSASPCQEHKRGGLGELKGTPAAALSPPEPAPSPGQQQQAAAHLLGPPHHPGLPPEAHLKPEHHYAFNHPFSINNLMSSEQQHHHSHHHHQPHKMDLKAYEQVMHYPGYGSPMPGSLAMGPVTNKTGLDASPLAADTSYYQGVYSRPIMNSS
Aryl hydrocarbon receptor (Homo sapiens), sequence (P35869 whole entry, looked up): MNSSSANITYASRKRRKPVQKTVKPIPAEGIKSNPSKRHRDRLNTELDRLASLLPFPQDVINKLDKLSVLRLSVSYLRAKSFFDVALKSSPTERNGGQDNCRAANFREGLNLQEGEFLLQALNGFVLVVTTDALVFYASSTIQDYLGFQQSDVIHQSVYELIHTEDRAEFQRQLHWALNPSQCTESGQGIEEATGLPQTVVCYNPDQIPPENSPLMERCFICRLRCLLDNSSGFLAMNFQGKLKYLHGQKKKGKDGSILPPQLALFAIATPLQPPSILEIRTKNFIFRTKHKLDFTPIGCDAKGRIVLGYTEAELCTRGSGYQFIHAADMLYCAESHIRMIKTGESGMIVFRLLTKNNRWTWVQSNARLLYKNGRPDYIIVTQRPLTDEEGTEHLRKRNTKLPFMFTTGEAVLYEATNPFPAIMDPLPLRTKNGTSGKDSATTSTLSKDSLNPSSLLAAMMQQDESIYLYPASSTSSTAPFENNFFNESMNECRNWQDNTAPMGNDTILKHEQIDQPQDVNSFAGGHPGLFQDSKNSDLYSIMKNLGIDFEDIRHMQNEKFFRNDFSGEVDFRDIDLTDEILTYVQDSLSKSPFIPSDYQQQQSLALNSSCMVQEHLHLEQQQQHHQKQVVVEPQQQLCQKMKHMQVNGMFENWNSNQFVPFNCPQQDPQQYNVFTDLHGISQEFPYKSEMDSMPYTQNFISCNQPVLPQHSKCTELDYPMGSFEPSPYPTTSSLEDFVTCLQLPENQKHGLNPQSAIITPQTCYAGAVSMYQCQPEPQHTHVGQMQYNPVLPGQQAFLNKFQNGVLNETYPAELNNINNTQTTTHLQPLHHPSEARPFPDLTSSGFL
Transcription factor E2F1 (Homo sapiens), sequence (Q01094 whole entry, looked up): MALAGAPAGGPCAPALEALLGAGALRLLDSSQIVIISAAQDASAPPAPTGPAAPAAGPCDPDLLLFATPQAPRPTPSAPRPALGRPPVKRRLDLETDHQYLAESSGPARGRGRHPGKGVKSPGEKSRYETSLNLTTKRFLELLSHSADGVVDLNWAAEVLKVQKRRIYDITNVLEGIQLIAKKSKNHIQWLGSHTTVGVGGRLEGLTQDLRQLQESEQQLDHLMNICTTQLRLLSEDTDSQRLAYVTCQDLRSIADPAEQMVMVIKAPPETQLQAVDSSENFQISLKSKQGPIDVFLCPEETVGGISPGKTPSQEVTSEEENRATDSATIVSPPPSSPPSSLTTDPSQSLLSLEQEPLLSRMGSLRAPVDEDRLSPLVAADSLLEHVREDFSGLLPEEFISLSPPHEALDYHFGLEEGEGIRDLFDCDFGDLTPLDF
CCAAT/enhancer-binding protein beta (Homo sapiens), sequence (P17676 whole entry, looked up): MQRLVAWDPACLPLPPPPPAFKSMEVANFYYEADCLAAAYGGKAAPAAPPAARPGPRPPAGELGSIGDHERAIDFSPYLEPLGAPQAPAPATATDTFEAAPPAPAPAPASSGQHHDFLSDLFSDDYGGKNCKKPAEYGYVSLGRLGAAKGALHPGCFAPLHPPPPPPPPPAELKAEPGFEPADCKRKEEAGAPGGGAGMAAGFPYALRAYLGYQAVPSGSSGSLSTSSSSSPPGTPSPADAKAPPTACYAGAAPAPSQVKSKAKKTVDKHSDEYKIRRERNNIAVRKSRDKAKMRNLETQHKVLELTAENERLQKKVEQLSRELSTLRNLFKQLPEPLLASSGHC

O=C(O)C[C@H](O)C[C@H](O)/C=C/c1c(C2CC2)nc2ccccc2c1-c1ccc(F)cc1
active: [13] 11.6 µM
inactive: [1] | [2] | [3] | [4] | [5] | [6] | [7] | [8] | [9] | [10] | [11] | [12] | [14] | [15] | [16] | [17] | [18]

BrC1CCC(Br)C(Br)CCC(Br)C(Br)CCC1Br (stereo unspecified)
active: [3] 23.9 µM | [6] 36.2 µM | [16] 87 µM | [18] 69.1 µM
inactive: [1] | [2] | [4] | [5] | [7] | [8] | [9] | [10] | [11] | [13] | [15]

O=C(O)c1ccc([N+](=O)[O-])cc1
inactive: [1] | [2] | [3] | [4] | [5] | [6] | [7] | [8] | [10] | [11] | [19] | [12] | [14] | [15] | [17] | [18]

CC1=CCC(O)(C(C)C)CC1 (stereo unspecified)
inactive: [1] | [2] | [3] | [4] | [5] | [6] | [7] | [8] | [9] | [10] | [11] | [12] | [13] | [14] | [15] | [17] | [18]
